Inconclusive results are not listed. Activity calls are given as the source filed them. Calls come from the whole dose curve; as a rule, active = well fitted cell-killing curve with a large enough effect; inconclusive = small, poorly fitted or top-dose-only effect, or effect the other way; inactive = flat fitted curve, though single readings scatter. Where a SMILES comes first, the peptide text is derived from it. The star is where a group is joined. PhAc = O=C(Cc1ccccc1)*
What was measured:
Test in all cases: Primary qHTS to identify gynecologic anti-cancer compounds using libraries of approved drugs and bioactive compounds (AID 1345084); note: nearly all actives have a fitted effect of over 55% in size
Conditions in all cases: Gynecologic cancer cell panel viability, ATPlite luminescence, 48 h; series mostly up to 57.5 µM
OV90 = system: OV90
Summary of the method: (§1)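 48 h compound exposure at 37 C, 5% CO2; five-point qHTS. ATPlite luminescence readout of cell ATP.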

PA-1 = system: PA-1
Summary of the method: as §1

SKOV3 = system: SKOV3
Summary of the method: as §1

Tov-21-G = system: Tov-21-G
Summary of the method: as §1

Tov112D = system: Tov112D
Summary of the method: as §1
% is set by controls: 0 for no effect and ±100 for the full control effect.

Cc1c(F)cc(C(=O)NC2CC2)cc1-c1ccc(C(=O)NCC(C)(C)C)cn1
inactive: Potency (OV90) | Potency (PA-1) | Potency (SKOV3) | Potency (Tov-21-G) | Potency (Tov112D)

CCOC(=O)CNC(=O)[C@@H]1CCCN1C(=O)Cc1ccccc1 (PhAc-Pro-Gly-OEt)
inactive: Potency (OV90) | Potency (PA-1) | Potency (SKOV3) | Potency (Tov-21-G) | Potency (Tov112D)

CC1(C)CCC[C@]2(C)C1CC=C(CO)[C@H]2CC/C(=C/CO)CO (stereo not given in full)
inactive: Potency (OV90) | Potency (PA-1) | Potency (SKOV3) | Potency (Tov-21-G) | Potency (Tov112D)

C[C@H]1/C=C/C=C/C=C/C=C/C=C/[C@@H](O)[C@H](C(=O)O)[C@H](O)C[C@H](O)CCC[C@H](O)C[C@H](O)C[C@H](O)[C@@H](C)C(=O)O[C@@H]1C
inactive: Potency (OV90) | Potency (PA-1) | Potency (SKOV3) | Potency (Tov-21-G) | Potency (Tov112D)

CC(C)C1NC(=O)C(CC2(O)c3ccccc3N3C(=O)C(Cc4ccccc4)NC32)NC1=O (stereo not given)
inactive: Potency (OV90) | Potency (PA-1) | Potency (SKOV3) | Potency (Tov-21-G) | Potency (Tov112D)

CC1C(O)C(O)C2C(C(=O)OCCc3ccc(O)cc3)=COC(O[C@@H]3O[C@H](CO)[C@@H](O)[C@H](O)[C@H]3O)C12 (stereo not given in full)
inactive: Potency (OV90) | Potency (PA-1) | Potency (SKOV3) | Potency (Tov-21-G) | Potency (Tov112D)

COc1ccc(N2CCN(CCCNC(=O)Cn3c(=O)c4cccn4c4c(C)ccnc43)CC2)cc1
inactive: Potency (OV90) | Potency (PA-1) | Potency (SKOV3) | Potency (Tov-21-G) | Potency (Tov112D)

CC1(C)CC[C@]2(C(=O)O)CC[C@]3(C)C(=CCC4[C@@]5(C)C[C@H](O)[C@H](O[C@@H]6O[C@H](CO)[C@@H](O)[C@H](O)[C@H]6O)[C@@](C)(CO)C5[C@H](O)C[C@]43C)[C@@H]2C1 (stereo not given in full)
inactive: Potency (OV90) | Potency (PA-1) | Potency (SKOV3) | Potency (Tov-21-G) | Potency (Tov112D)

Cc1cc(-n2c(=O)[nH]c(=O)n(C)c2=O)ccc1Oc1ccc(SC(F)(F)F)cc1
inactive: Potency (OV90) | Potency (PA-1) | Potency (SKOV3) | Potency (Tov-21-G) | Potency (Tov112D)

O=C(O)Cc1cn([C@@H]2O[C@H](CO)[C@@H](O)[C@H](O)[C@H]2O[C@@H]2O[C@H](CO)[C@@H](O)[C@H](O)[C@H]2O)c2ccccc12
inactive: Potency (OV90) | Potency (PA-1) | Potency (SKOV3) | Potency (Tov-21-G) | Potency (Tov112D)

C[C@@H]1CC[C@]2(C(=O)O)CC[C@]3(C)C(=CCC4[C@@]5(C)C[C@@H](O)[C@H](O)[C@@](C)(CO)C5CC[C@]43C)C2[C@H]1C (stereo not given in full)
inactive: Potency (OV90) | Potency (PA-1) | Potency (SKOV3) | Potency (Tov-21-G) | Potency (Tov112D)

CC1(C)CC[C@]2(C(=O)O[C@@H]3O[C@H](CO)[C@@H](O)[C@H](O)[C@H]3O)CC[C@]3(C)C(=CCC4[C@@]5(C)C[C@H](O)[C@H](O[C@@H]6OC[C@@H](O)[C@H](O)[C@H]6O)[C@@](C)(CO)C5CC[C@]43C)C2C1 (stereo not given in full)
inactive: activity change, negative = cytotoxicity (OV90) 6.42% [at 11.6 µM] | activity change, negative = cytotoxicity (PA-1) 8.05% [at 11.6 µM] | activity change, negative = cytotoxicity (SKOV3) 21.5% [at 11.6 µM] | activity change, negative = cytotoxicity (Tov-21-G) -9.27% [at 11.6 µM] | activity change, negative = cytotoxicity (Tov112D) 3.56% [at 11.6 µM]

Cc1ncc([N+](=O)[O-])n1C[C@H](O)CN1CCOCC1
inactive: Potency (OV90) | Potency (PA-1) | Potency (SKOV3) | Potency (Tov-21-G) | Potency (Tov112D)

CC(=O)/C=C/C1(O)C(C)(C)CC(O)CC1(C)O (stereo not given)
inactive: Potency (OV90) | Potency (PA-1) | Potency (SKOV3) | Potency (Tov-21-G) | Potency (Tov112D)

OC[C@H]1O[C@@H](OC[C@H]2O[C@@H](OCc3ccccc3)[C@H](O)[C@@H](O)[C@@H]2O)[C@H](O)[C@@H](O)[C@@H]1O
inactive: Potency (OV90) | Potency (PA-1) | Potency (SKOV3) | Potency (Tov-21-G) | Potency (Tov112D)

CC(C)(O)/C=C/C(=O)[C@](C)(O)[C@H]1[C@H](O)C[C@@]2(C)[C@@H]3CC=C4[C@@H](C=C(O[C@@H]5O[C@H](CO)[C@@H](O)[C@H](O)[C@H]5O)C(=O)C4(C)C)[C@]3(C)C(=O)C[C@]12C
inactive: Potency (OV90) | Potency (PA-1) | Potency (SKOV3) | Potency (Tov-21-G) | Potency (Tov112D)

OC[C@H]1O[C@@H](OCCc2ccccc2)[C@H](O)[C@@H](O)[C@@H]1O
inactive: Potency (OV90) | Potency (PA-1) | Potency (SKOV3) | Potency (Tov-21-G) | Potency (Tov112D)

CC(=O)O[C@H]1[C@H](OC(=O)C(C)C)[C@]2(C)OC3(CC[C@]2(C)[C@H]2CCC[C@]4(CO4)[C@]12C)COC(=O)C3 (stereo not given in full)
inactive: Potency (OV90) | Potency (PA-1) | Potency (SKOV3) | Potency (Tov-21-G) | Potency (Tov112D)

O=C(C[C@@H]1C(C(=O)O)=CO[C@@H](O[C@@H]2O[C@H](CO)[C@@H](O)[C@H](O)[C@H]2O)/C1=C\CO)OCCc1ccc(O)cc1
inactive: Potency (OV90) | Potency (PA-1) | Potency (SKOV3) | Potency (Tov-21-G) | Potency (Tov112D)

O=C(O)Cc1cn([C@@H]2OC[C@@H](O[C@@H]3O[C@H](CO)[C@@H](O)[C@H](O)[C@H]3O)[C@H](O)[C@H]2O[C@@H]2O[C@H](CO)[C@@H](O)[C@H](O)[C@H]2O)c2ccccc12
inactive: Potency (OV90) | Potency (PA-1) | Potency (SKOV3) | Potency (Tov-21-G) | Potency (Tov112D)
